Assay results taken from ChEMBL document CHEMBL4513216, “Probing the Open Global Health Chemical Diversity Library for Multistage-Active Starting Points for Next-Generation Antimalarials” (ACS Infect Dis, 2020).
In all, about 65,000 compounds went through this assay and about 2,100 (3.2%) showed an effect of 50% or more. The median lay at about -52%. The entries come from a sample that favours strong results as a whole.

Tested on: Plasmodium falciparum
Assay: Screen against P. falciparum Asexual Blood Stage (ABS), at 5uM
Format: functional, Dd2
Settings: tested at 5 uM

SMILES | INHIBITION
CC(O)CCN(C)S(=O)(=O)Cc1ccc(Br)cc1 (configuration not stated) | -23.8%
O=C(O)CN1CCC(F)(F)C2(CCN(c3ccccc3)C2)C1 (configuration not stated) | 67.6%
O=C(NC1CCNC1)C1(N2CCCCC2)Cc2ccccc2C1 (configuration not stated) | 33.8%
COc1cccc(C(=O)N2CCc3nc(C4CCCN4)ncc3C2)c1 (configuration not stated) | 4.58%
O=C1CC2(CCN(CCO)CC2)CN1Cc1cc(F)cc(F)c1 | 19.3%
CC(C)(C)c1nc(CN(CCC2CCCCC2)CC(N)=O)no1 | -85.5%
CCn1nc2c(cc1=O)CN(Cc1nc(-c3cccs3)no1)CC2 | 20.5%
O=C(NCC(O)c1ccc(Cl)c(F)c1)NC1CC=CC1 (configuration not stated) | -14.7%
COc1cc(N2CCC3(CC(=O)N(Cc4csc(C)n4)C3)C2)ncn1 (configuration not stated) | -10.7%
Cn1c(CCC(=O)N2CCCC3(CC2)CNC(=O)O3)nc2cccnc21 (configuration not stated) | -38.1%
c1ccc(OCCNC2CCN(c3ncccn3)CC2)cc1 | -15.2%
c1cc(-c2nc3c(c(NCCc4c[nH]cn4)n2)CCNCC3)ccn1 | -225%
CS(=O)(=O)C1(C(=O)NC2CCc3nccn3C2)CCCC1 (configuration not stated) | -105%
COc1ccc(-c2cn3c(n2)CO[C@@H](CNCc2nccn2C)C3)cc1 | 21.3%
Cc1cc(C)c2nc(CN3CCCC(c4cc[nH]n4)C3)cc(O)c2c1 (configuration not stated) | 54.4%
O=C(CCc1ccsc1)NC1CCN(c2cccc(F)c2)CC1 | -55.7%
CCN1CCCC(O)(c2nc(C)c(CCOc3ccccc3Cl)s2)CC1 (configuration not stated) | 21%
c1cncc(COCc2nnc3n2CCN(Cc2ccco2)C3)c1 | -119%
CC(C)(C)c1nc(CNc2ccccc2SCCC(N)=O)cs1 | -98.5%
Cc1cc(C)nc(N2CCC(OCCN3CCCCC3)C2)n1 (configuration not stated) | 13.3%
CCN1CCO[C@]2(CCC[C@H]2COCc2csc(C)n2)C1 | 57.7%
Clc1ccc2cccnc2c1CN1CCCC1Cn1cncn1 (configuration not stated) | 53.7%

SMILES | INHIBITION
CC(CNC(=O)c1ccc(=O)[nH]n1)N1CCc2ccccc21 (configuration not stated) | -120%
Cn1ccnc1C(=O)N1CCC2(CCN2c2ncccn2)C1 (configuration not stated) | -49.3%
Cc1nn(C)c(C)c1C1CCCN1Cc1nc(C)c2ccccc2n1 (configuration not stated) | -19.2%
O=C(CN1CCc2sccc2C1)Nc1ccnc2ccnn12 | -83.1%
Cc1cc(N2CCC(Cc3ncccn3)C2)ncn1 (configuration not stated) | -89.6%
Cc1ccc(-c2cc(C(=O)NCCCc3csc(N)n3)[nH]n2)s1 | 66.5%
Fc1cccc(CNCC2OCCc3cn(CC4CCOCC4)nc32)c1 (configuration not stated) | 17.8%
Cc1cc(N2CCCC2)nc(CNS(=O)(=O)Cc2ccccc2)n1 | -63.1%
CCN(CC)Cc1cn2c(n1)CN(C(=O)Cc1ccsc1)CC2 | -53.3%
CN(C(=O)Nc1ccccn1)C1CCCN(c2ccccc2)C1=O (configuration not stated) | 13.9%
Cc1nccn1CCC1CCCCN1Cc1ccc(O)cc1Cl (configuration not stated) | 24.6%
O=C(C1CC1)N1CCC2(COCc3cnc(N4CCOCC4)nc32)C1 (configuration not stated) | -76.2%
CCS(=O)(=O)c1ncc(CN(C)C)n1Cc1ccccc1 | -37.3%
O=C(O)c1ccccc1CN1CCC2(Cc3ccccc3CNC2=O)C1 (configuration not stated) | -111%
Cn1ccnc1C(O)(CCNCc1ccco1)C(F)(F)F (configuration not stated) | 64.6%
Cc1c(C)n(Cc2ccccn2)c2nc3c(c(N)c12)CCCCCC3 | 60.3%
Cc1ccc2c(c1)C(NCc1nccn1Cc1ccccc1)CCCO2 (configuration not stated) | 35.8%
CSC1(CNC(=O)NC(C)c2ccc(F)cc2)CCOCC1 (configuration not stated) | -162%
CC(=O)N(Cc1ncc(C(C)C)o1)C1CCN(Cc2cc(C)on2)C1 (configuration not stated) | -83.8%
CCOCc1cncc2c1CCN(C(=O)c1cscn1)C2 | -43.3%
OC(CNCCn1cccn1)c1cccc(F)c1 (configuration not stated) | -25.4%
O=C(Nc1nccs1)NC1CCN(Cc2ccccc2)C1 (configuration not stated) | -9.31%

SMILES | INHIBITION
Cn1ncc2c(NCCn3cccc3)nc(C3CCCC3)nc21 | 9.86%
CCN(C(=O)CN1CCCC1Cc1ccccc1)c1ccccc1 (configuration not stated) | 61.3%
OC1(CNCCN2CCc3ccccc32)CNCCOC1 (configuration not stated) | -0.439%
CN(C)C(=O)c1cn2cc(-c3cccc(Cl)c3)n(CC3CC3)c(=O)c2n1 | -21.6%
O=C(Nc1cccc(Cl)c1)c1nn(C2CCS(=O)(=O)C2)c2c1CCCC2 (configuration not stated) | 25.4%
Cc1cnccc1NCCNC1CCSCC1 | -40.9%
Cc1cccc(CN2CCc3nnc(CN(C)C)n3CC2)n1 | -108%
CC(NC(=O)NC1CCN(Cc2ccncc2)CC1)c1ccc(F)cc1 (configuration not stated) | -35.2%
O=C(O)c1cc(-c2ccn(CC3CC3)n2)n2ccccc12 | -74.2%
c1csc(CCNc2nc(-c3ccncc3)nc3c2CCNCC3)c1 | 53.5%
O=C(Nc1ccncc1)NC1CCN(c2ccccc2OC(F)F)C1 (configuration not stated) | 64.4%
Cc1noc([C@@H]2C[C@H]3CN(Cc4scnc4C)C[C@H]3O2)n1 | -40.7%
CC(C)c1ccc(C(CN)N2CCc3sccc3C2)cc1 (configuration not stated) | 69.8%
CCC(=O)N1CCCCC1c1nc(O)c2c(n1)CN(C(C)=O)CC2 (configuration not stated) | -29.8%
CN(C)CC1CSCCCN1C(=O)c1ccc(-n2cccc2)cc1 (configuration not stated) | 63%
Cc1cccn2cc(CN3CCCC(c4ccn[nH]4)C3)nc12 (configuration not stated) | -34%
c1cc2c(cc1CSCc1noc(C3CC3)n1)OCCO2 | -17%
Cc1ccc(S(=O)(=O)N2CCC(S(C)(=O)=O)CC2)cc1C | -1.8%
COCCN(C)C[C@@H]1CCC[C@@H]2CN(c3ncccn3)C[C@@H]21 | 33.9%
Cc1c(C)n(CC(O)CN2CCC(O)CC2)c2c(Cl)cccc12 (configuration not stated) | 44.9%
O=C(NCc1ccncc1)Nc1cc(C(F)(F)F)c[nH]c1=O | -57.7%
O=C(NCc1ccco1)[C@H]1CC[C@@H]2[C@@H](CCN2Cc2cccnc2)O1 | -34.5%

SMILES | INHIBITION
N[C@H]1CN(S(=O)(=O)c2cccnc2)C[C@@H]1C1CC1 | -59.9%
O=C([C@@H]1Cc2[nH]cnc2CN1C(=O)NC1CCCCC1)N1CCCC1 | -56.1%
CC(C)N1CCC(c2cnc(-c3cncnc3)cn2)CC1 | -18%
CO[C@H]1CN(Cc2c(C)ccc3ncccc23)CC[C@H]1N | 67.2%
OC[C@H]1CN(C2Cc3ccccc3C2)C[C@H]1CN1CCC(O)CC1 | 15.1%
OC[C@H]1CN(Cc2c(Cl)cccc2Cl)C[C@H]1CN1CCCCC1 | 50.8%
Cc1ccc([C@]2(O)CC[C@H]3CN(Cc4cccc(F)c4F)C[C@H]32)nc1 | 45.8%
CCCC(C)NCc1cccnc1N1CCN(c2ccccn2)CC1 (configuration not stated) | 51.4%
CCCC1(CNCc2ncc[nH]2)CCC1 | 26.4%
Fc1ccc(CN2CCCC3(COCCN(Cc4c[nH]nn4)C3)C2)cc1 (configuration not stated) | 61.7%
Cc1ccsc1CN(CCN(C)C)Cc1ccccn1 | 58.9%
Cn1cnc2c1C(COCC1CC1)CN(C(=O)c1cscn1)C2 (configuration not stated) | -46.3%
Cc1cc(C)c2nc(C)c(C(=O)N3CCC(N4CCCC4)CC3)cc2c1 | -39.3%
O=S(=O)(C1CC1)N1CCC2(COCc3cnc(NCC4CC4)nc32)C1 (configuration not stated) | -35.7%
CC(O)(CN1CCC2(CC1)OCCO2)c1cccc(C(F)(F)F)c1 (configuration not stated) | -7.98%
O[C@@H]1C[C@H]2CN(CC3CCCCC3)[C@H](Cc3ccccc3)CN2C1 | 37.6%
CCCn1nccc1NC(=O)CN1CCc2cnc(C(C)C)nc2C1 | -4.64%
CN(Cc1ccoc1)C(=O)CN1C(=O)OC(C)(C)C1=O | -47.7%
CCC(C(=O)N1CCS(=O)(=O)CC1)n1cccn1 (configuration not stated) | -77.5%
Cc1nn(C)c(N2CCOCC2)c1CNC1CCc2cc(F)ccc21 (configuration not stated) | 40.1%
c1cnnc(N2CCCC2CNCc2cscn2)c1 (configuration not stated) | 35.8%
CC(C)Nc1nc(N2CCCC2)nc2c1CN(c1ncc(F)cn1)CC2 | 23.3%

SMILES | INHIBITION
CCCc1cncnc1N1CCC2(CCC(=O)N(C3CCCC3)C2)CC1 | 29.3%
Fc1cccc(-n2ccc(CN3CCCC3Cn3cccn3)n2)c1 (configuration not stated) | 4.96%
Cc1nn(CCO)c(C)c1CNC1CCOc2ccccc21 (configuration not stated) | -36%
CN(C)CC1(O)CCN(S(=O)(=O)c2ccc(F)c(F)c2)C1 (configuration not stated) | 20.7%
CCn1nc2c(cc1=O)CN(CC(=O)Nc1nncs1)CC2 | -35%
Cc1nccc(NCc2cncc3c2CCN(CC2CCOC2)C3)n1 (configuration not stated) | -81.6%
CN(C)CCN1CCCC12CCCN(Cc1ccco1)C2 (configuration not stated) | -71.8%
CCN1CCN(C2CCN(Cc3ncc(C(C)(C)C)o3)CC2)C1=O | 53.1%
O=C(c1ccc(Cl)cc1)N1CCC(N2CCNC2=O)CC1 | -169%
Cc1cccc(COc2ccc(C(C)N)cc2)c1 (configuration not stated) | 8.28%
CC(C)c1nc(C2CCCN(Cc3nnc(C4CC4)o3)C2)no1 (configuration not stated) | -52.6%
CCN1CCCC1CN(CCN(C)C)S(=O)(=O)c1ccc(C#N)cc1 (configuration not stated) | 59.7%
Cn1ccnc1CN1CCC2(CC1)CC(Oc1cccnc1)C2 | -85.4%
CN([C@@H]1CC[C@@H](N2CCCC2)[C@@H]1O)S(=O)(=O)c1ccccc1 | 51.6%
Cc1[nH]c(=O)[nH]c(=O)c1CN1CCCC(CCc2c(F)cccc2F)C1 (configuration not stated) | -44.3%
COc1ccc(CN2C[C@@H]3OCCN(C)[C@@H]3C2)cc1 | -42.1%
COc1c(CNCC(O)c2ccccc2)c(C(C)C)nn1C (configuration not stated) | 0.811%
O=C(c1cc(Cl)cc2cccnc12)N1CCN(CCO)CC1 | 30.3%
Cc1ccc(CN(CCCn2ccnc2)Cc2c[nH]nc2C(C)(C)C)s1 | 33.5%
